# What was measured:
# Test in all cases: DAPPL (digital affinity profiling via proximity ligation, sequencing); 10 mM Tris-HCl pH 7.5, 50 mM NaCl, 1 mM DTT, 4% glycerol, room temperature, 30 min; GST-TFs on glutathione beads, 16-mer random dsDNA library, 0.1% formaldehyde crosslink after washing; high values mean tight binding
# FLI1 = target: T1, FLI1 (Homo sapiens, UniProt Q01543 1-452); conditions: protein: recombinant; tags: N-terminal GST; dsDNA, one strand shown
# T1 sequence: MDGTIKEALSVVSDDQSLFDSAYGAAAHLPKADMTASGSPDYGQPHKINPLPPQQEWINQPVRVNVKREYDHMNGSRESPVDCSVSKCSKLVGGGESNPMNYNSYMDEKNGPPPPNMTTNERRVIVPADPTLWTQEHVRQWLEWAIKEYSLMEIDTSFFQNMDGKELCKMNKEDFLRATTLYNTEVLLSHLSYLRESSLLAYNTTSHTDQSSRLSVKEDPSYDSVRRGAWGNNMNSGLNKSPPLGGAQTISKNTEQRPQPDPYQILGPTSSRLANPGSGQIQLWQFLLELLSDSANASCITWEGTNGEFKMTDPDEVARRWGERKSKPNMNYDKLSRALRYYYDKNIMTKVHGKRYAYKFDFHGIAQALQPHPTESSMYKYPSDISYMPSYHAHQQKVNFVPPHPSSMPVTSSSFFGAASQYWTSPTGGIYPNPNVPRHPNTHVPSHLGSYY
# Summary of the method: (§1)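 Beads coated with glutathione captured GST-fused human transcription factors that had been expressed in yeast, and the factors were then given DNA barcodes and pooled with a tag-only sample. The pools were incubated with 200 nmole of a random double-stranded 16-mer DNA library in Tris/NaCl/DTT/glycerol buffer for 30 min at room temperature, washed, crosslinked with 0.1% formaldehyde and proximity-ligated with BsaI/T4 ligase at 37 °C for 1 h. PCR amplification and Illumina NextSeq500 sequencing came last. Binding signal is each hexamer's read frequency for a factor divided by its frequency for the tag-only sample.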
# ELK1 = target: T2, ELK1 (Homo sapiens, UniProt P19419 1-428); conditions: protein: recombinant; tags: N-terminal GST; dsDNA, one strand shown
# T2 sequence: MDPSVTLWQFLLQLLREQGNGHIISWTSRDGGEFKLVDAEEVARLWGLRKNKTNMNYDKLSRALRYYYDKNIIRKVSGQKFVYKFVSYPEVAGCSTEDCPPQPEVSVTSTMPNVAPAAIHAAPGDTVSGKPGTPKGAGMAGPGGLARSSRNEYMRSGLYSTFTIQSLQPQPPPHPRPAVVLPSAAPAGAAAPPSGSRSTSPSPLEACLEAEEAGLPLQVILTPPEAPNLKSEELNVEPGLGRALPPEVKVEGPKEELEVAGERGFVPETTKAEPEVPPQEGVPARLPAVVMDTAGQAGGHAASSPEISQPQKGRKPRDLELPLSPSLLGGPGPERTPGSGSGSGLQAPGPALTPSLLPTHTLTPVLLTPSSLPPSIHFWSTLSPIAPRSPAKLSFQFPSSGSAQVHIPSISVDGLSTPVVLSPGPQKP
# Summary of the method: as §1
# GABPA = target: T3, GABPA (Homo sapiens, UniProt Q06546 1-454); conditions: protein: recombinant; tags: N-terminal GST; dsDNA, one strand shown
# T3 sequence: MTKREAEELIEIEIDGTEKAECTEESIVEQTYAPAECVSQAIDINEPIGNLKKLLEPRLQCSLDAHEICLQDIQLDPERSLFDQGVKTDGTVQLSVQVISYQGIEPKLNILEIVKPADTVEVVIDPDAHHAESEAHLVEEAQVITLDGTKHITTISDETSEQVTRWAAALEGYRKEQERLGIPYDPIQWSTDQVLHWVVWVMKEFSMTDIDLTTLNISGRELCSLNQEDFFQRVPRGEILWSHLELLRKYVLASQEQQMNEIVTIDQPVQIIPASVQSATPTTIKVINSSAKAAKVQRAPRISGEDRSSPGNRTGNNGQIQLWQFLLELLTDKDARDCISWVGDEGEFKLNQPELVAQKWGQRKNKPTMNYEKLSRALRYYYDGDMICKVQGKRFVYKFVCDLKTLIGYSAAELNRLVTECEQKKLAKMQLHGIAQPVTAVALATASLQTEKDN
# Summary of the method: as §1
# ERG = target: T4, ERG (Homo sapiens, UniProt P11308 1-479); conditions: protein: recombinant; tags: N-terminal GST; dsDNA, one strand shown
# T4 sequence: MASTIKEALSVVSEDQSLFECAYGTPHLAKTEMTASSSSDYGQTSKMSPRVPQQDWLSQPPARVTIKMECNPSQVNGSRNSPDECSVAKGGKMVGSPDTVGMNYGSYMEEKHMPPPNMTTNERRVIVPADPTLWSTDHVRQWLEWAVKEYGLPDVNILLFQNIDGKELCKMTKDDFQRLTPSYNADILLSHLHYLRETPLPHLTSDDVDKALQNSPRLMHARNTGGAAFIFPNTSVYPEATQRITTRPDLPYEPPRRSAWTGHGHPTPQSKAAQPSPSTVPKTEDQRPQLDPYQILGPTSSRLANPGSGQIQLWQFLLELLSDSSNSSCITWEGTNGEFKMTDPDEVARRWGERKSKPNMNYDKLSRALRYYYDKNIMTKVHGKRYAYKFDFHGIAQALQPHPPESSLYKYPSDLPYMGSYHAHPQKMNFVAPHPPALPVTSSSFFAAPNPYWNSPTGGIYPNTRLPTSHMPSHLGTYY
# Summary of the method: as §1
# ELF1 = ELF1 (Homo sapiens, UniProt P32519 1-619); conditions: protein: recombinant; tags: N-terminal GST; dsDNA, one strand shown
# Summary of the method: as §1
# EHF = target: T5, EHF (Homo sapiens, UniProt Q9NZC4 1-300); conditions: protein: recombinant; tags: N-terminal GST; dsDNA, one strand shown
# T5 sequence: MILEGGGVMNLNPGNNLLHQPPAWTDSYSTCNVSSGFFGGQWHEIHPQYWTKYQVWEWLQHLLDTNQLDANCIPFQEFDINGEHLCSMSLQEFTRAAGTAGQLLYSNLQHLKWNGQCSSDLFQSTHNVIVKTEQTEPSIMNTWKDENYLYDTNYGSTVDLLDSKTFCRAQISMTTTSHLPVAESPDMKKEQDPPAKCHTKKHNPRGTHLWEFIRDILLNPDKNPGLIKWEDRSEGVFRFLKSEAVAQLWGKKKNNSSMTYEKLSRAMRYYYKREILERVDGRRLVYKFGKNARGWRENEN
# Summary of the method: as §1
# SPI1 = SPI1 (Homo sapiens, UniProt P17947 1-270); conditions: protein: recombinant; tags: N-terminal GST; dsDNA, one strand shown
# Summary of the method: as §1
# SPIB = SPIB (Homo sapiens, UniProt Q01892 1-262); conditions: protein: recombinant; tags: N-terminal GST; dsDNA, one strand shown
# Summary of the method: as §1
# ELK3 = target: T6, ELK3 (Homo sapiens, UniProt P41970 1-407); conditions: protein: recombinant; tags: N-terminal GST; dsDNA, one strand shown
# T6 sequence: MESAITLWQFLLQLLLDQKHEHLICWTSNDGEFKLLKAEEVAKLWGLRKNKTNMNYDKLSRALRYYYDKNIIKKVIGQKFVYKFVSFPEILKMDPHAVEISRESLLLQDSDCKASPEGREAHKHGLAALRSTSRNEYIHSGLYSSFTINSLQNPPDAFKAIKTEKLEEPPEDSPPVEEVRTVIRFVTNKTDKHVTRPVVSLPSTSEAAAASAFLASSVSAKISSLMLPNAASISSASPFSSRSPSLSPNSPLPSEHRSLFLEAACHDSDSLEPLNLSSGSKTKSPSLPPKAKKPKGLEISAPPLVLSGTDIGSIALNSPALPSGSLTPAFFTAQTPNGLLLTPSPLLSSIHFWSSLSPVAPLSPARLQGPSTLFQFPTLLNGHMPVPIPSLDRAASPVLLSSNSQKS
# Summary of the method: as §1
# FEV = target: T7, FEV (Homo sapiens, UniProt Q99581 1-238); conditions: protein: recombinant; tags: N-terminal GST; dsDNA, one strand shown
# T7 sequence: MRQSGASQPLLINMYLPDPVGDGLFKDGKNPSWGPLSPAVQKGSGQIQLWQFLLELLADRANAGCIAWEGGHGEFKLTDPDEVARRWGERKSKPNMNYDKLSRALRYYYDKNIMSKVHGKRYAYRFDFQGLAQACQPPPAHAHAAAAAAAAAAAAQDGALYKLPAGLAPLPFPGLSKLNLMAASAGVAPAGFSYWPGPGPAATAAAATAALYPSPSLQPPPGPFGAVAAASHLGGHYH
# Summary of the method: as §1
# ETV5 = ETV5 (Homo sapiens, UniProt P41161 1-510); conditions: protein: recombinant; tags: N-terminal GST; dsDNA, one strand shown
# Summary of the method: as §1
# HSF1 = HSF1 (Homo sapiens, UniProt Q00613 1-529); conditions: protein: recombinant; tags: N-terminal GST; chain copies: 3; dsDNA, one strand shown
# Summary of the method: as §1
# SPIC = target: T8, SPIC (Homo sapiens, UniProt Q8N5J4 1-248); conditions: protein: recombinant; tags: N-terminal GST; dsDNA, one strand shown
# T8 sequence: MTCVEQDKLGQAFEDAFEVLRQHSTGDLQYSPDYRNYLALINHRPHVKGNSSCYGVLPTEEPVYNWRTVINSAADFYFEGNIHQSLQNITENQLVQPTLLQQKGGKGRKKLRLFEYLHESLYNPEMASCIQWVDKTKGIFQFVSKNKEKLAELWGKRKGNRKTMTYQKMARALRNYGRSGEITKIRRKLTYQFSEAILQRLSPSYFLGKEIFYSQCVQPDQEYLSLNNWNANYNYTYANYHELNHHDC
# Summary of the method: as §1
# ELF4 = ELF4 (Homo sapiens, UniProt Q99607 1-663); conditions: protein: recombinant; tags: N-terminal GST; dsDNA, one strand shown
# Summary of the method: as §1
# ELK4 = target: T9, ELK4 (Homo sapiens, UniProt P28324-2 1-405); conditions: protein: recombinant; tags: N-terminal GST; dsDNA, one strand shown
# T9 sequence: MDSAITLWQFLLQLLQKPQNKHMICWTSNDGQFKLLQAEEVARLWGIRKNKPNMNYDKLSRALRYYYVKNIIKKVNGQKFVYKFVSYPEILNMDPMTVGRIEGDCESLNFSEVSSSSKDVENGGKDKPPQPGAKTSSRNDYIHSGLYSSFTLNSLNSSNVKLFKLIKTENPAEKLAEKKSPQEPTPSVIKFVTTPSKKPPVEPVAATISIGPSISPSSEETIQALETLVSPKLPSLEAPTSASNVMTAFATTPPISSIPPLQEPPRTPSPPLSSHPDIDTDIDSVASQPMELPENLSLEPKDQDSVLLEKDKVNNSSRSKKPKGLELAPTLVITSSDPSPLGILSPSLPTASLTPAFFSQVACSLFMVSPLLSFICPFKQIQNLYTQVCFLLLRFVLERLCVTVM
# Summary of the method: as §1
# ETV2 = target: T10, ETV2 (Homo sapiens, UniProt O00321 1-342); conditions: protein: recombinant; tags: N-terminal GST; dsDNA, one strand shown
# T10 sequence: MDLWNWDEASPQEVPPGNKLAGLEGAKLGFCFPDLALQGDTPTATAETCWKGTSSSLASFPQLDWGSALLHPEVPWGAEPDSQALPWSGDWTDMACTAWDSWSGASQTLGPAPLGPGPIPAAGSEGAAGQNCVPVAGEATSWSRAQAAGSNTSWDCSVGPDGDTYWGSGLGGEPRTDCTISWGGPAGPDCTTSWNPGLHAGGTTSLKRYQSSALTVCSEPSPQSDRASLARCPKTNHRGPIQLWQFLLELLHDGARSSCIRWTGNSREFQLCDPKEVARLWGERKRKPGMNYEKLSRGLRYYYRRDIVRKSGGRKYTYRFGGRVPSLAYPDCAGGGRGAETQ
# Summary of the method: as §1
# ELF3 = target: T11, ELF3 (Homo sapiens, UniProt P78545 1-371); conditions: protein: recombinant; tags: N-terminal GST; dsDNA, one strand shown
# T11 sequence: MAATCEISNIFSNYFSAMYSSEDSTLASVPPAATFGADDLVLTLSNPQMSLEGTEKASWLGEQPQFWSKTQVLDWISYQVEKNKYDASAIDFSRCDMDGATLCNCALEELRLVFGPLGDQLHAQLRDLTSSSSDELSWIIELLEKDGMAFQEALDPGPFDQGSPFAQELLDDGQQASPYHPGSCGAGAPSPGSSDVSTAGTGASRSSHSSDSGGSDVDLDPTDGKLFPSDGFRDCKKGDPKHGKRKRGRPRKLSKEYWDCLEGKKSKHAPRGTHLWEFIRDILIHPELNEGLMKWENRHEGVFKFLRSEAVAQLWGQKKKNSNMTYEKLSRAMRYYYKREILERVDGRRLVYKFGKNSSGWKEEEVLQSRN
# Summary of the method: as §1
# CRX = CRX (Homo sapiens, UniProt O43186 1-299); conditions: protein: recombinant; tags: N-terminal GST; dsDNA, one strand shown
# Summary of the method: as §1
# ETV1 = ETV1 (Homo sapiens, UniProt P50549 1-477); conditions: protein: recombinant; tags: N-terminal GST; dsDNA, one strand shown
# Summary of the method: as §1
# Sequence of HSF1 (Q00613 whole entry): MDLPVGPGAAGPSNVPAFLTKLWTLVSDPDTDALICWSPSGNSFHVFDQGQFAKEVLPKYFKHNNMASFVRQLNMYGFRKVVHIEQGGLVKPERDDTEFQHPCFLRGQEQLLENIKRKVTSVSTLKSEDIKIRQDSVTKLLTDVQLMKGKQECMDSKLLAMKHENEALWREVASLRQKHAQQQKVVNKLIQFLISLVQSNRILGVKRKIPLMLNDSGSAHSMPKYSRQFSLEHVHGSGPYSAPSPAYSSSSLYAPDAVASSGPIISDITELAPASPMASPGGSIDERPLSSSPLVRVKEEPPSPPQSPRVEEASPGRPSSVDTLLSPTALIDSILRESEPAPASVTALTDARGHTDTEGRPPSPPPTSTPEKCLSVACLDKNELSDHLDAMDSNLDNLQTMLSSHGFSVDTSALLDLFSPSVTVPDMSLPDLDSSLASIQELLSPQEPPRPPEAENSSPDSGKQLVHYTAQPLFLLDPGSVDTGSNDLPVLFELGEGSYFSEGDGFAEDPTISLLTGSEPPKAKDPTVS
# Sequence of ELF4 (Q99607 whole entry): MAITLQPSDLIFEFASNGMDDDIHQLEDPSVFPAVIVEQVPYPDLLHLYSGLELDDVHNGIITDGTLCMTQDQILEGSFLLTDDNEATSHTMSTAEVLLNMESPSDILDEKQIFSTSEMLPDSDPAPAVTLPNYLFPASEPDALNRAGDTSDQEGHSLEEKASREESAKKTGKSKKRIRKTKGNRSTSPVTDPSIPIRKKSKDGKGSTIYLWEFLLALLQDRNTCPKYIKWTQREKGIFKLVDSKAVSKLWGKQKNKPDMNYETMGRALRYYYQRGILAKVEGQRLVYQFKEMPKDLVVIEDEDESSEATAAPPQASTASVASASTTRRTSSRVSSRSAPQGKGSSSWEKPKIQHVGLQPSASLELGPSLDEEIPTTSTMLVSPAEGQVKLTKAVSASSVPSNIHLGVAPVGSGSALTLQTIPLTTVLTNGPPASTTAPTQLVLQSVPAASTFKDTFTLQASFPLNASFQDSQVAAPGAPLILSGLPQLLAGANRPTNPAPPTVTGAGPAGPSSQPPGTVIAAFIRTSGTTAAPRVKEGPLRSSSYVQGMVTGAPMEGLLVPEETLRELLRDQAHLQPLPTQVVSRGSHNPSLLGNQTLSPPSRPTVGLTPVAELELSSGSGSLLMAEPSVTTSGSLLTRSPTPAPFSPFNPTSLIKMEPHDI
# Sequence of SPIB (Q01892 whole entry): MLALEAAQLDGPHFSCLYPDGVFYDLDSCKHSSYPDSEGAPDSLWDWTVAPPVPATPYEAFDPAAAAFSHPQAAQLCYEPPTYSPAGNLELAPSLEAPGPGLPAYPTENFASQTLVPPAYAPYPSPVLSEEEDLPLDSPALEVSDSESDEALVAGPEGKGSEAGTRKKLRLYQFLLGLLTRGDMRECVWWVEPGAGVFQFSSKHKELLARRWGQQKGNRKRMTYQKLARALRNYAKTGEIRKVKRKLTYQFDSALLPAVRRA
# Sequence of ELF1 (P32519 whole entry): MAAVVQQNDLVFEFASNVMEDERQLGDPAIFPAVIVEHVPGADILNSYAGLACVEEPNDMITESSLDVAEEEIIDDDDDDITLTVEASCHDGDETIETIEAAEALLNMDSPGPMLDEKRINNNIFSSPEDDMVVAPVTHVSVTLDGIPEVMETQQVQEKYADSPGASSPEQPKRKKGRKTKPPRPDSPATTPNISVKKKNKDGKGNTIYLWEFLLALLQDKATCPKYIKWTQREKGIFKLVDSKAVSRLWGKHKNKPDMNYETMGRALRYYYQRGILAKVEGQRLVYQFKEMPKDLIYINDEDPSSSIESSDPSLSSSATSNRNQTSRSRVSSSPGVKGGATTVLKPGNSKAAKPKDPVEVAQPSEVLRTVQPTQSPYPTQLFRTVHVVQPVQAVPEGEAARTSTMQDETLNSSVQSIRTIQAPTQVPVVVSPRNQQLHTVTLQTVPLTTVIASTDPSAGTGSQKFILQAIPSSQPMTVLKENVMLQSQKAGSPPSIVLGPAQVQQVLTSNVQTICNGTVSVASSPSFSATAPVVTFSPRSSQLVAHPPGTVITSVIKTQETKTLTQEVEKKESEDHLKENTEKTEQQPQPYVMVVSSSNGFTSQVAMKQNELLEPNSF
# Sequence of ETV1 (P50549 whole entry): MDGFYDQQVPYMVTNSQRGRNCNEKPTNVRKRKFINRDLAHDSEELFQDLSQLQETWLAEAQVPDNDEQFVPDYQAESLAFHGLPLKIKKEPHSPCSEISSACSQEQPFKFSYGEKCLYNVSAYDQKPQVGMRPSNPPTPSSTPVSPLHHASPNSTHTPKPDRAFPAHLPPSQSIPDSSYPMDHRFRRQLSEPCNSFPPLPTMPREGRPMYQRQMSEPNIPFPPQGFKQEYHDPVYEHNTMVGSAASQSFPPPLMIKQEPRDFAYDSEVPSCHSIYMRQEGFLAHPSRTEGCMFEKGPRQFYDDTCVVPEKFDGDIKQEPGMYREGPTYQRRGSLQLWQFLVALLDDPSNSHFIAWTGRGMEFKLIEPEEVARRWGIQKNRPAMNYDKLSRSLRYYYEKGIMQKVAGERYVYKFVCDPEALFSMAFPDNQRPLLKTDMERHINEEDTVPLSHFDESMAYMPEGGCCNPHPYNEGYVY
# Sequence of CRX (O43186 whole entry): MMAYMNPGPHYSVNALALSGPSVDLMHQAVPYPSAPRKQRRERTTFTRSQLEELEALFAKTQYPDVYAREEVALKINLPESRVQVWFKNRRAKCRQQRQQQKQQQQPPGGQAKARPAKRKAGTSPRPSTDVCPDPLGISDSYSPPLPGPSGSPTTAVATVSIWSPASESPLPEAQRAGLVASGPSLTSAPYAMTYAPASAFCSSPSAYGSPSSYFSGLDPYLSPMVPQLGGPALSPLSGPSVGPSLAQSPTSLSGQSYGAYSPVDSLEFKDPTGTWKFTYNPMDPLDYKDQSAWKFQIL
# Sequence of ETV5 (P41161 whole entry): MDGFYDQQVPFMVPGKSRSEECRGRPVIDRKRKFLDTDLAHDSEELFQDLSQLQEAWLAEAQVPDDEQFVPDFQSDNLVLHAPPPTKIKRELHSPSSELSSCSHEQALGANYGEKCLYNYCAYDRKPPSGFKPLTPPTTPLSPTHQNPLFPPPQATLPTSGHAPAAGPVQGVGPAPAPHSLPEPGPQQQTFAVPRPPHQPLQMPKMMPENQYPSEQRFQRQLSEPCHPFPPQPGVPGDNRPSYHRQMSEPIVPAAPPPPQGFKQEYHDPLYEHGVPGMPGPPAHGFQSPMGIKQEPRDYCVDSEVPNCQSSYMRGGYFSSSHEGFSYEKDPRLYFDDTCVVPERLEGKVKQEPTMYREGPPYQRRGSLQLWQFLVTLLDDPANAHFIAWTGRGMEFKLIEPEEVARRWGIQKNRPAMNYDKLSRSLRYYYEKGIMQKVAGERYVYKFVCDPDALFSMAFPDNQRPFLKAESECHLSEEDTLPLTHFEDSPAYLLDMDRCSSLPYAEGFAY
sequence,measurement,setting,value
GTTTCT,binding signal,FLI1,"1.36 fold enrichment (6-mer frequency, TF over GST control)"
same,binding signal,ELK1,"1.17 fold enrichment (6-mer frequency, TF over GST control)"
same,binding signal,GABPA,"1.26 fold enrichment (6-mer frequency, TF over GST control)"
same,binding signal,ERG,"1.22 fold enrichment (6-mer frequency, TF over GST control)"
same,binding signal,ELF1,"1.29 fold enrichment (6-mer frequency, TF over GST control)"
same,binding signal,EHF,"1.28 fold enrichment (6-mer frequency, TF over GST control)"
same,binding signal,SPI1,"1.31 fold enrichment (6-mer frequency, TF over GST control)"
same,binding signal,SPIB,"1.25 fold enrichment (6-mer frequency, TF over GST control)"
same,binding signal,ELK3,"1.14 fold enrichment (6-mer frequency, TF over GST control)"
same,binding signal,FEV,"1.16 fold enrichment (6-mer frequency, TF over GST control)"
same,binding signal,ETV5,"1.24 fold enrichment (6-mer frequency, TF over GST control)"
same,binding signal,HSF1,"1.84 fold enrichment (6-mer frequency, TF over GST control)"
same,binding signal,SPIC,"1.28 fold enrichment (6-mer frequency, TF over GST control)"
same,binding signal,ELF4,"1.28 fold enrichment (6-mer frequency, TF over GST control)"
same,binding signal,ELK4,"1.15 fold enrichment (6-mer frequency, TF over GST control)"
same,binding signal,ETV2,"1.25 fold enrichment (6-mer frequency, TF over GST control)"
same,binding signal,ELF3,"1.2 fold enrichment (6-mer frequency, TF over GST control)"
same,binding signal,CRX,"1.15 fold enrichment (6-mer frequency, TF over GST control)"
same,binding signal,ETV1,"1.33 fold enrichment (6-mer frequency, TF over GST control)"
